Source: the supplement of paper PMC13094657
± gives the standard deviation of the averaged measurements.

Columns and labels:
[1] = tested on: MDA-MB-231; test: cell viability relative to vehicle unstimulated control (fraction); higher = more viable cells; conditions: pre-treatment time: 18 h then 24 h IFNg/TNF
[2] = tested on: MDA-MB-231; test: kynurenine production, fold change vs DMSO IFNg/TNF control; higher = more kynurenine produced (less inhibition); conditions: pre-treatment time: 18 h then 24 h IFNg/TNF
Outline: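 Fold change over cytokine-stimulated vehicle wells on the same plate is the measure used for kynurenine production, averaged across duplicate plates in the first screening round. MDA-MB-231 cells, seeded 24 h beforehand at 7 × 10^4/well in 96-well plates, were pre-treated 18 h with each natural product in 0.1% DMSO and stimulated 24 h at 37°C with IFNγ (1 U/ml) and TNF (6.25 ng/ml). Supernatants were read at 492 nm following trichloroacetic acid and p-dimethylaminobenzaldehyde treatment, against 0–100 μM standards.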
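Wherever cell viability relative to vehicle unstimulated control is given: viability of the cells left after supernatant collection, read with Deep Blue dye added for 4 h, as absorbance at 570 nm minus 600 nm.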

Row | SMILES | cell viability [1] | kynurenine production [2]
1 | CC1=CCC2C[C@H]1C2(C)C [(1R)-α-Pinene] (compound dose: 10 uM) | 0.932 ± 0.081 | 0.79 ± 0.12
2 | CC12CCC(CC1=O)C2(C)C (stereo not drawn) [(+)-Camphor] (compound dose: 10 uM) | 1 ± 0.016 | 0.98 ± 0.25
3 | C[C@H]1[C@@H](O)O[C@@H]2O[C@@]3(C)CC[C@H]4[C@H](C)CC[C@@H]1[C@@]24OO3 [Dihydroartemisinin] (compound dose: 10 uM) | 0.978 ± 0.069 | 0.688 ± 0.12
4 | CC1(C)CCC[C@](C)([C@H]2CC[C@]3(C)[C@@H]2[C@H](O)C[C@@H]2[C@@]4(C)CC[C@H](O)C(C)(C)[C@@H]4CC[C@]23C)O1 [Panaxadiol] (compound dose: 10 uM) | 1.04 ± 0.013 | 0.719 ± 0.088
5 | CC1=CC23C(=O)C(C=C4COC(C)(C)OC4C2(O)C1O)C1C(CC3C)C1(C)C (stereo unspecified) [Ingenol-5,20-acetonide] (compound dose: 10 uM) | 0.948 ± 0.042 | 1.07 ± 0.082
6 | C=C1[C@H](OC(C)=O)[C@@H](O)[C@@H](OC(=O)c2cccnc2)C(C)(C)/C=C/[C@H](C)[C@H](OC(C)=O)[C@@]2(O)C[C@@](C)(OC(C)=O)[C@H](OC(=O)c3ccccc3)[C@@H]2[C@H]1OC(C)=O [Jatrophane 5] (compound dose: 10 uM) | 1.12 ± 0.027 | 0.90473 ± 0.00055
7 | CC(C)=CCC/C(C)=C/C=O [Citral] (compound dose: 10 uM) | 0.922 ± 0.019 | 0.864 ± 0.074
8 | C=C(C)C1CC=C(C)CC1 (stereo not drawn) [(s)-(-)-limonene] (compound dose: 10 uM) | 0.944 ± 0.051 | 0.84 ± 0.099
9 | CC(CC(=O)C[C@](C)(O)[C@H]1CC(=O)[C@@]2(C)C3=C(C(=O)C[C@]12C)[C@@]1(C)CCC(=O)C(C)(C)[C@@H]1C[C@@H]3O)C(=O)O (stereo partly specified) [Ganoderic acid N] (compound dose: 10 uM) | 1.03 ± 0.053 | 0.857 ± 0.12
10 | COC(=O)C1=CO[C@@H](O[C@@H]2O[C@H](CO)[C@@H](O)[C@H](O)[C@H]2O)[C@@H]2[C@H](C)O[C@@H](O)C[C@H]12 [Morroniside] (compound dose: 10 uM) | 1.015 ± 0.0011 | 1.22 ± 0.21
11 | COc1ccc(-c2cc(=O)c3c(O)c(OC)c(O[C@@H]4O[C@H](CO[C@@H]5O[C@@H](C)[C@H](O)[C@@H](O)[C@H]5O)[C@@H](O)[C@H](O)[C@H]4O)cc3o2)cc1 [Pectolinarin] (compound dose: 10 uM) | 0.833 ± 0.26 | 0.907 ± 0.2
12 | COc1cc2c(cc1O)C(Cc1ccc(O)cc1)[N+](C)(C)CC2 (stereo unspecified) [Magnocurarine] (compound dose: 10 uM) | 1.02 ± 0.014 | 0.937 ± 0.083
13 | C=C1[C@H](OC(=O)C(C)C)[C@@H](O)[C@@H](OC(C)=O)C(C)(C)/C=C/[C@H](C)[C@H](OC(C)=O)[C@@]2(O)C[C@@](C)(OC(C)=O)[C@H](OC(=O)c3ccccc3)[C@@H]2[C@H]1OC(C)=O [Jatrophane 4] (compound dose: 10 uM) | 1.1 ± 0.017 | 0.7528 ± 0.0061
14 | C=C1[C@@H]2CC[C@@H]3[C@](C2)(C(=O)[C@@H](O)[C@@H]2C(C)(C)[C@H]4CC(=O)[C@@]32CO4)[C@@H]1OC(C)=O [Maoecrystal A] (compound dose: 10 uM) | 0.9322 ± 0.0011 | 0.8659 ± 0.0031
15 | C[C@H](C[C@H](O)[C@H]1OC1(C)C)C1=C2C[C@H](O)[C@H]3[C@@]4(C)CCC(=O)C(C)(C)[C@@H]4CC[C@]3(C)[C@@]2(C)CC1 [Alisol B] (compound dose: 10 uM) | 0.865 ± 0.13 | 1.0307 ± 0.00045
16 | C=C1CC[C@@H]2[C@](C)(CO)[C@H](O)CC[C@@]2(C)[C@@H]1/C=C/C1=CCOC1=O [14-Deoxy-11,12-didehydroandrographolide] (compound dose: 10 uM) | 0.857 ± 0.047 | 0.921 ± 0.095
17 | C=C1C(=O)O[C@@H]2CC(C)=C([C@@H](C)CCCOC(C)=O)[C@@H](O)[C@H]12 [Inulicin] (compound dose: 10 uM) | 0.912 ± 0.096 | 1.16 ± 0.15
18 | C[C@@H]1O[C@@H](O[C@H]2[C@H](O)[C@@H](O)[C@H](OC[C@H]3O[C@@H](OC(=O)[C@]45CCC(C)(C)C[C@H]4C4=CC[C@@H]6[C@@]7(C)CC[C@H](O[C@@H]8OC[C@H](O)[C@H](O)[C@H]8O)[C@@](C)(CO)[C@@H]7CC[C@@]6(C)[C@]4(C)CC5)[C@H](O)[C@@H](O)[C@@H]3O)O[C@@H]2CO)[C@H](O)[C@H](O)[C@H]1O [Cauloside D] (compound dose: 10 uM) | 0.997 ± 0.083 | 1.23 ± 0.19
